These results are taken from PubChem BioAssay.

The nature of experiment [1]: Wnt pathway potentiators raising nuclear beta-catenin – imaging, WNT3A-conditioned medium, mouse C2C12, NPC library, primary screen (AID 1117326; in the data active = nuclear beta-catenin stimulation mostly above about 4.2%, no sharp cut-off; inactive = mostly below about 10%). Conditions: stronger effect = higher value.
Experiment [2] in a line: stimulators of insulin release from INS-1E, primary screen, cell-based, 5 mM glucose, NPC library (AID 1117329;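 active = compound raises insulin release from rat beta cells at 5 mM glucose, no numeric limit stated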). Conditions: rat INS-1E insulin secretion, at 10 µM, stronger effect = higher value.
Experiment [3] is described as follows: growth inhibition of GSK3B-pretreated HCT116 cells – cell-based, CellTiter-Glo, 0.2 to 20 µM (AID 1117336;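 active = compounds lowering colon cancer cell viability after pretreatment blocking the GSK3B kinase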). Conditions: HCT116 viability after GSK3B inhibitor, at 20 µM, stronger effect = higher value. (ATP-based viability assays read luminescence as a measure of living cells.)
Experiment [4] can be described thus: inhibition of endothelial tube formation, primary screen, imaging, VEGF stimulated, CD31 staining, tube area, NPC library (AID 1117340;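 active = compound that reduces growth-factor-driven endothelial tube area in a mixed cell culture, no cutoff stated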). Conditions: VEGF-stimulated ADSC/ECFC co-culture, at 10 µM, stronger effect = higher value.
Experiment [5] in a line: GLP1 release stimulators, primary, NCI-H716, NPC library (AID 1117341;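 active = compound raises GLP1 secretion from the human gut endocrine cells, with no numeric limit stated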). Conditions: NCI-H716 cells, at 10 µM, stronger effect = higher value.
A short description of experiment [6]: HCT116 colon cancer cell growth inhibition, primary screen, CellTiter-Glo luminescence, NPC library (AID 1117342;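 active = compounds that lower survival of HCT116 colon cancer cells in the luminescence readout, no numeric limit stated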). Conditions: at 20 µM (top of the series).
Experiment [7] in a line: reduced SW480 viability measured with CellTiter-Glo, NPC library, primary (AID 1117343;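 active = compounds that lower viability of the colon cancer cells in the luminescence readout, with no numeric limit stated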). Conditions: CellTiter-Glo luminescence; at 20 µM (top of the series) unless noted.
Experiment [8] is described as follows: NPC library primary testing for decreased DLD-1 cell viability via CellTiter-Glo (AID 1117346;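 active = compounds that lower survival of DLD-1 colon cancer cells in the luminescence readout, no cutoff given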). Conditions: DLD-1 viability, CellTiter-Glo luminescence; at 20 µM (top of the series).
Experiment [9] can be described thus: viability loss with induced miR-34 in A549 – imaging, A549 dox-inducible miR-34, nuclei and caspase counts, primary screen (AID 1347080;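 active = compounds whose cell count with miR-34 switched on is under 0.7 times the count with it off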). Conditions: A549 miR-34 inducible, Hoechst nuclei count, 48 h.
A short description of experiment [10]: blockers of cellular phospholipid synthesis – cell-based, LOPAC library, screen 4, primary screen (AID 1347384; call rule not given here). Conditions: animal cells, phospholipid biosynthesis inhibition screen; at 10 µM.
Experiment [11] can be described thus: galactose survival enhancers in mitochondrial complex I cybrids – cell-based, galactose medium, ATP luminescence, primary screen (AID 1645843;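 active = z-score of at least 1.8 in each of two replicates, scored against plate mean and spread of sample wells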;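 note: positive z means more ATP and so rescue of galactose-driven cybrid death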). Conditions: complex I mutant cybrid cells, 72 h, stronger effect = higher value.
The nature of experiment [12]: MELAS cybrid and Rieske KO viability enhancers – cell-based, MELAS cybrids, Rieske KO mouse fibroblasts, CellTiter-Glo, primary screen (AID 1508586;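 active = mean z-score across replicates of 1.96 or higher in either the MELAS or the Rieske mutant cell line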;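 note: z relative to plate mean and SD of compound and empty wells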). Conditions: low glucose.
Experiment [13] in a line: drug combination growth inhibition, ovarian cancer – cell-based, oncology-focused library, rucaparib conditional, profiling panel (AID 1508598). Conditions: patient-derived ovarian cancer cells, CellTiter-Glo viability, 144 h, stronger effect = lower value.
[14] abbreviates: stronger effect = lower value, cell number ratio, induced over uninduced.
The mark [15] stands for this setting: measured here: relative caspase fold change +Dox/-Dox.
Where [16] appears, read: measured here: total cells with miR-34 induction, stronger effect = lower value.
The mark [17] stands for this setting: measured here: total cells without miR-34 induction.

By viability is commonly meant a read-out of living cells in per cent, often relative to untreated cells.

Active and inactive are the calls of the source.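 Rule for the calls, unless noted: active = normalized viability below 100% at a tested concentration; inactive = the rest.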

As to `CC1=C(CC(=O)O)c2cc(F)ccc2/C1=C\c1ccc(S(C)(=O)=O)cc1`, the nuclear beta-catenin stimulation in [1] (at 10 µM) is 0.1% (inactive); in experiment [1] (stimulation, at 2 µM), -0.8%. For the same compound, the insulin secretion stimulation in experiment [2] is -1.1% (inactive). For the same compound, the viability decrease in [3] was 39.5% (inactive). For the same compound, the tube area decrease in [4] was 7.6% (inactive). Besides, the GLP1 secretion stimulation in experiment [5] is -0.4% (inactive). Besides, the inhibition of viability in experiment [6] was 66.3% (active). Besides, the viability decrease (inhibition) in [7] is 88.7% (active); in experiment [8], 90.1% (active). Moreover, the fold change was 0.998 (inactive) in experiment [9] (setting [14]) and 1.86 in experiment [9] (setting [15]). Further, the cell count was found to be 9240 in experiment [9] (setting [16]) and 9260 in experiment [9] (setting [17]). For the same compound, the compound was classed as inactive in [10]. Also, the z-score in [11] was 0.795 (inactive).

`C[C@]12CCC(=O)C=C1CC[C@@H]1[C@@H]2CC[C@@]2(C)[C@H]1CC[C@]2(O)C(=O)CO`: the nuclear beta-catenin stimulation was 0.3% (inactive) in [1] (at 10 µM) and -0.1% in [1] (stimulation, at 2 µM). Moreover, the insulin secretion stimulation in experiment [2] is -1.7% (inactive). In addition, the viability decrease in experiment [3] is -3.9% (inactive). Besides, the tube area decrease in experiment [4] was 5.4% (inactive). Besides, in [5], the GLP1 secretion stimulation was 1.1% (inactive). In experiment [6], the inhibition of viability is 25.1% (inactive). For the same compound, the viability decrease (inhibition) in [7] is 12.3% (inactive); in [8], -6.8% (inactive). In addition, the fold change in experiment [9] (setting [14]) was 1 (inactive); in experiment [9] (setting [15]) it was 0.913. For the same compound, the cell count in [9] (setting [16]) was 8610; in experiment [9] (setting [17]), 8590. Also, the compound was called inactive in [10]. The z-score in experiment [11] is 0.435 (inactive).

For the compound `CCCCCCCCCCCCCCC[C@H](O)[C@@H](N)CO`, the nuclear beta-catenin stimulation in experiment [1] (at 10 µM) is 43.1% (active); in experiment [1] (stimulation, at 2 µM), 1.5%. Besides, in [2], the insulin secretion stimulation was 1% (inactive). For the same compound, the viability decrease in experiment [3] is 72.1% (active). For the same compound, the tube area decrease in experiment [4] was 17.5% (inactive). In addition, the GLP1 secretion stimulation in experiment [5] is 7.7% (inactive). Besides, in experiment [6], the inhibition of viability was 69.8% (active). Also, the viability decrease (inhibition) in experiment [7] is 143% (active); in [8], 104% (active). For the same compound, the fold change in experiment [9] (setting [14]) was 0.915 (inactive); in experiment [9] (setting [15]), 1.42. The cell count in experiment [9] (setting [16]) was determined as 5120; in experiment [9] (setting [17]) it was 5600.

For the compound `COC(=O)[C@@H](N)Cc1ccc(O)c(O)c1`, the nuclear beta-catenin stimulation was 6.9% (inactive) in [1] (at 10 µM) and 0% in [1] (stimulation, at 2 µM). In experiment [2], the insulin secretion stimulation is -2.6% (inactive). Besides, the viability decrease in experiment [3] was 22% (inactive). In addition, the tube area decrease in experiment [4] is 1.4% (inactive). Also, the GLP1 secretion stimulation in experiment [5] is 5.5% (inactive). In addition, in experiment [6], the inhibition of viability was 8.3% (inactive). Also, the results for the viability decrease (inhibition) in experiment [7] and in experiment [8] were 64.7% (active) and 15.2% (inactive), respectively. For the same compound, the fold change was 0.967 (inactive) in [9] (setting [14]) and 1.36 in experiment [9] (setting [15]). Further, the cell count in experiment [9] (setting [16]) worked out at 9830; in experiment [9] (setting [17]) it was 10200. Besides, the outcome in [10] was inactive. For the same compound, the z-score in experiment [11] was -1.02 (inactive).

As to `Nc1cccc2c1CN(C1CCC(=O)NC1=O)C2=O` (stereo not drawn), the nuclear beta-catenin stimulation in [1] (at 10 µM) was 2% (inactive); in [1] (stimulation, at 2 µM) it was 0.3%. Moreover, the insulin secretion stimulation in experiment [2] is 1.3% (inactive). In experiment [3], the viability decrease is 0% (inactive). Besides, in experiment [4], the tube area decrease was -3.8% (inactive). In addition, the GLP1 secretion stimulation in [5] was 0% (inactive). Also, the inhibition of viability in experiment [6] is -8.6% (inactive). Also, the viability decrease (inhibition) is -19.5% (inactive) in experiment [7] and 1.2% (inactive) in experiment [8]. The fold change in experiment [9] (setting [14]) was 1.01 (inactive); in experiment [9] (setting [15]), 0.954. Further, the cell count worked out at 8240 in experiment [9] (setting [16]) and 8190 in experiment [9] (setting [17]). Besides, the z-score is -0.434 (inactive) in [12] (MELAS cybrid survival, CellTiter-Glo 48 h, stronger effect = higher value) and 0.686 in experiment [12] (Rieske KO mouse fibroblast survival, CellTiter-Glo 72 h). For the same compound, the viability is 116% (inactive) in experiment [13] (at 0.000305 µM, OCI-C5x cells, with rucaparib 10 µM, 100% = cells with rucaparib alone); 116% (inactive) in experiment [13] (at 0.000305 µM, OCI-C5x cells, without rucaparib); 126% (inactive) in experiment [13] (at 0.000305 µM, OCI-P5x cells, with rucaparib 20 µM, 100% = cells with rucaparib alone); 106% (inactive) in [13] (at 0.000305 µM, OCI-P5x cells, without rucaparib); 122% (inactive) in experiment [13] (at 0.00122 µM, OCI-C5x cells, with rucaparib 10 µM, 100% = cells with rucaparib alone); 116% (inactive) in [13] (at 0.00122 µM, OCI-C5x cells, without rucaparib). For the same compound, the viability in experiment [13] (at 0.00122 µM, OCI-P5x cells, with rucaparib 20 µM, 100% = cells with rucaparib alone) is 130% (inactive); in experiment [13] (at 0.00122 µM, OCI-P5x cells, without rucaparib) it was 105% (inactive); in experiment [13] (at 0.00488 µM, OCI-C5x cells, with rucaparib 10 µM, 100% = cells with rucaparib alone), 126% (inactive); in experiment [13] (at 0.00488 µM, OCI-C5x cells, without rucaparib) it was 115% (inactive); in experiment [13] (at 0.00488 µM, OCI-P5x cells, with rucaparib 20 µM, 100% = cells with rucaparib alone), 123% (inactive); in [13] (at 0.00488 µM, OCI-P5x cells, without rucaparib) it was 95.9% (active). In addition, the viability in [13] (at 0.0195 µM, OCI-C5x cells, with rucaparib 10 µM, 100% = cells with rucaparib alone) is 113% (inactive); in [13] (at 0.0195 µM, OCI-C5x cells, without rucaparib) it was 114% (inactive); in experiment [13] (at 0.0195 µM, OCI-P5x cells, with rucaparib 20 µM, 100% = cells with rucaparib alone), 125% (inactive).
